Hits are enriched below; roughly 3.5% of the tested compounds scored in any of these assays.
TEAD-YAP block: TEAD-YAP interaction inhibition; HEK-TIYL cells, TEAD-Gal4/YAP UAS-luciferase luminescence; inhibition, % at 9.12 µM; 1.4% of 640,000 active; AID 1259422; in the data active means inhibition above about 32%
MITF primary: human MITF inhibition, primary screen. 0.91% of 650,000 active. inhibition, % at 2.6 µM. O75030. AlphaScreen MITF homodimerization, bead proximity signal. AID 1259374; in the data active means inhibition above about 50%
Target sequence (O75030 whole entry, looked up): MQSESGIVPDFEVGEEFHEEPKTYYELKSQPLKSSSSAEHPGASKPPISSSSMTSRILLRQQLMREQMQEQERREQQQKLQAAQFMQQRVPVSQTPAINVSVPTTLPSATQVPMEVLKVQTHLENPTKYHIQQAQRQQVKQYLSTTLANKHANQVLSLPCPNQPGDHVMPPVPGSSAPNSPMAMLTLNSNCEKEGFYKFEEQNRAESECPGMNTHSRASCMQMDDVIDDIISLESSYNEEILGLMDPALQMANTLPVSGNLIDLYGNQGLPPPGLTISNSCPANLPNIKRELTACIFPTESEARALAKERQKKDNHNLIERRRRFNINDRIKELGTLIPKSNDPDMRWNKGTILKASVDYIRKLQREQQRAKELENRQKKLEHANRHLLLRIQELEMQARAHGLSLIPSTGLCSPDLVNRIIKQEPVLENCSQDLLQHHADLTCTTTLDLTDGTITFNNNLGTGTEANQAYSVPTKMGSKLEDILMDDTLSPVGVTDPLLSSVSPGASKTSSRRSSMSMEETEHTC
GPR151 activ: activators of human GPR151. PathHunter beta-arrestin GPR151 cells, luminescence. 1% of 650,000 active. activation, % at 11.2 µM; in the data active means activation above about 4.9%
FBW7 act: human FBW7 E3 ligase activation, primary screen; AlphaScreen FBW7–phospho-cyclin E peptide binding, activator screen; normalized activity (activation), % at 26.1 µM; 0.13% of 650,000 active; in the data active means normalized activity above about 1.9%;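 further: purified mutant Fbw7 with reduced substrate affinity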
MITF inh conf: human MITF inhibition, confirmation. inhibition, % at 2.6 µM. AlphaScreen MITF homodimerization, biotin/His-MITF beads. shares compounds with MITF primary. 16% of 4,700 active;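 active means inhibition above a cutoff derived from the DMSO control wells, cut at about 28% in these data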;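 further: inhibitors lower the bead chemiluminescence by keeping MITF from dimerizing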
AlphaScreen DR: optically interferes with AlphaScreen signal in dose response; shares compounds with MITF primary; AlphaScreen optical interference counterscreen, cell-free; IC50, µM; 6% of 480 active; AID 1259373; call rule not given here
AlphaScreen intf2: counter-screen: compounds optically interfering with AlphaScreen; shares compounds with MITF primary; LysRS AlphaScreen counterscreen, signal interference, triplicate; inhibition, % at 2.6 µM; 7.6% of 4,700 active;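 active means inhibition above a cutoff derived from the DMSO control wells, cut at about 30% in these data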
Large screens that a line does not name were inactive (follow-up assays come after a bar, where shown).

O=C(CNCCc1ccc(Cl)cc1)Nc1ccc(C(=O)N2CCCCC2)cc1	MITF primary 58 | MITF inh conf inactive | AlphaScreen intf2 inactive
CCS(=O)(=O)N1CCN(Cc2cc(OC)ccc2OC)CC1	none
O=C(CNCCc1ccccc1)Nc1ccc(C(=O)N2CCCCC2)cc1	MITF primary 52 | MITF inh conf inactive | AlphaScreen intf2 inactive
O=C1N[C@@H](Cc2ccc(O)cc2)C(=O)N2CCN(C(=O)NC3CCCCC3)C[C@H]12	MITF primary 69.8 | MITF inh conf 69.2 | AlphaScreen DR inactive | AlphaScreen intf2 inactive
Cc1cccc(NC(=O)C2CCCN2C(=O)OC(C)(C)C)c1 (centres undefined)	MITF primary 77.5 | MITF inh conf inactive | AlphaScreen intf2 inactive
CN1CCC(N(C)Cc2cccc(F)c2)CC1	MITF primary 59 | MITF inh conf inactive | AlphaScreen intf2 inactive
Cc1ccc(N2C(=O)c3cccnc3C2=O)nc1	none
CCOc1cc(CN2CCN(Cc3ccco3)CC2)ccc1OC	none
CC(=C/C(=O)O)/C=C/c1ccoc1	MITF primary 75.0 | MITF inh conf 56.9 | AlphaScreen DR inactive | AlphaScreen intf2 inactive
CC1Cc2ccccc2N1S(=O)(=O)c1ccccc1F (centres undefined)	none
COc1cccc(-c2ccc(=O)n(CC(=O)NCC3CCCO3)n2)c1 (centres undefined)	MITF primary 51 | MITF inh conf inactive | AlphaScreen intf2 inactive
COc1cccc(CN2CCN(C(=O)c3ccc(F)cc3)CC2)c1	MITF primary 59.7 | MITF inh conf 52.2 | AlphaScreen DR inactive | AlphaScreen intf2 inactive
OCCN1CCN(Cc2ccc(-c3ccccc3)cc2)CC1	MITF primary 61 | MITF inh conf inactive | AlphaScreen intf2 inactive
Fc1ccc(N2CCN(Cc3nnnn3CC3CCCO3)CC2)cc1 (centres undefined)	none
CCCC(=O)Nc1ccc(Oc2ccc3c(c2)C(=O)NC3=O)cc1	none
Cc1ccc(NC(=O)CN(C)C(=O)COc2cc(C)ccc2C)cc1	none
Cc1ccn2c(C(=O)N/N=C\c3ccccc3[N+](=O)[O-])c(C)nc2c1	none
Cc1c(C(=O)O[C@H]2C[C@@H](c3ccc(F)cc3)N(C)C2=O)cnn1C	none
Cc1cc(NC(=O)CN2CCC(Cn3c(C)nc4ccccc43)CC2)no1	TEAD-YAP block 39.4, MITF primary 78.7 | MITF inh conf inactive | AlphaScreen intf2 inactive
Fc1cccc(CN2CCN(CC3CC4C=CC3C4)CC2)c1 (centres undefined)	MITF primary 71 | MITF inh conf inactive | AlphaScreen intf2 inactive
CCOC(=O)C1=C(CC)OC(N)=C(C#N)C1c1ccc(F)c(Br)c1 (centres undefined)	none
CC1CCCN(C(=O)c2cn(C3CCCC3)c(=O)c3c2c2ccccc2n3C)C1 (centres undefined)	none
O=[N+]([O-])c1ccccc1OCCOCCOc1cccc2cccnc12	MITF primary 68.5 | MITF inh conf inactive | AlphaScreen intf2 inactive
COc1ccc(CN2CCC(C(=O)NCCc3ccccc3)CC2)cc1	none
CC(C)[C@@H](CO)Nc1ccc2ncc(-c3cccc4ccccc34)n2n1	none
Cn1cccc1CN1CC[C@H]2[C@H](CCC(=O)N2Cc2ccc(F)cc2)C1	none
COCCn1c2c(c(=O)[nH]c1=O)C(c1ccc(SC)cc1)C1=C(CCCC1=O)N2 (centres undefined)	none
COc1ccc(-n2cc(-c3ccccc3)c3c(NCc4ccccc4)ncnc32)cc1	none
COc1cc(C(C)=O)ccc1OCCOCCN1CCN(Cc2ccccc2)CC1	MITF primary 87 | MITF inh conf inactive | AlphaScreen intf2 inactive
COc1ccc2c(c1)OC(C)CN(Cc1ccccc1O)C2 (centres undefined)	none
O=C(CN1CCCCCCC1)N/N=C/c1ccc(F)c(Br)c1	MITF primary 57 | MITF inh conf inactive | AlphaScreen intf2 inactive
CN1CCN(Cc2cn(-c3ccccc3)nc2-c2ccc3c(c2)OCCO3)CC1	MITF primary 77 | MITF inh conf inactive | AlphaScreen intf2 inactive
O=C1CCCN1CCCNc1nc(N2CCc3ccccc3C2)nc2c1ncn2CCN1CCCC1=O	none
CCCNC(=O)CSc1nc(-c2ccco2)cc(C(F)(F)F)n1	none
CCOC(=O)NC(=S)N/N=C/c1ccccn1	MITF primary 64 | MITF inh conf inactive | AlphaScreen intf2 32
O=C(CN1CC(=O)Oc2ccccc21)Oc1ccc(F)cc1	MITF primary 69 | MITF inh conf inactive | AlphaScreen intf2 inactive
COc1ccccc1CN1CCN(Cc2ccccc2C(F)(F)F)CC1	MITF primary 70 | MITF inh conf inactive | AlphaScreen intf2 inactive
COC(=O)c1ccc(NC(=O)CN2CCC(Cn3c(C)nc4ccccc43)CC2)cc1	MITF primary 67.8 | MITF inh conf inactive | AlphaScreen intf2 inactive
CC1NC(=O)NC1CCCCCC(=O)OCC(=O)c1ccccc1 (centres undefined)	MITF primary 115 | MITF inh conf 118 | AlphaScreen intf2 100
O=[N+]([O-])c1ccc(S(=O)(=O)N2CCN(CCCc3ccccc3)CC2)cc1	MITF primary 56 | MITF inh conf inactive | AlphaScreen intf2 inactive
CCOC(=O)c1c(N)n(C(C)CO)c2nc3ccccc3nc12 (centres undefined)	MITF primary 53.0 | MITF inh conf inactive | AlphaScreen intf2 inactive
CCCN1C(=O)/C(=C/c2ccco2)SC1=S	none
COc1ccc(-c2noc(CN(C(=O)c3ccc(OC)c([N+](=O)[O-])c3)C(C)C)n2)cc1	none
N#CC1=C(N)n2c(s/c(=C\c3ccco3)c2=O)=C(C#N)C1c1ccco1 (centres undefined)	MITF primary 56.2 | MITF inh conf 42.2 | AlphaScreen DR inactive | AlphaScreen intf2 inactive
COc1ccccc1CN1CCOCC1	MITF primary 58 | MITF inh conf inactive | AlphaScreen intf2 inactive
COc1cc(CN2CCN(Cc3cccc(C)c3)CC2)cc2c1OCO2	MITF primary 58 | MITF inh conf inactive | AlphaScreen intf2 inactive
COC(=O)C(C)N1C(=O)S/C(=C/c2cc(Cl)cc(OC)c2O)C1=O (centres undefined)	none
COCCN1C(=O)c2ccccc2C(C(=O)NC2CCCC2)C1c1cn(C)c2ccccc12 (centres undefined)	none
Fc1ccccc1-c1cnc2ccc(NCc3cccs3)nn12	MITF primary 53.0 | MITF inh conf inactive | AlphaScreen intf2 inactive
COc1ccc(CCNc2nc(-c3ccc(OC)nc3)nc3nc[nH]c23)cc1	none
Cc1ccccc1CN1CCN(Cc2ccco2)CC1	MITF primary 72 | MITF inh conf inactive | AlphaScreen intf2 inactive
c1ccc(-n2cnc3c(Nc4ccc(N5CCOCC5)cc4)nc(-c4ccc(N5CCOCC5)nc4)nc32)cc1	none
CC(C)N(C)CCOC(=O)/C=C/c1ccco1	MITF primary 59.0 | MITF inh conf 62.2 | AlphaScreen DR inactive | AlphaScreen intf2 inactive
O=C(N/N=C/c1ccc([N+](=O)[O-])cc1)C(=O)N/N=C/c1ccc([N+](=O)[O-])cc1	none
Cc1cccc(CN2CCC(C(=O)NC(C)C)CC2)c1	MITF primary 77.1 | MITF inh conf inactive | AlphaScreen intf2 inactive
Cc1nn(CC(=O)Nc2sc3c(c2C#N)CCC(C)C3)c(C)c1[N+](=O)[O-] (centres undefined)	none
COc1ccccc1OCCN1CCNCC1	none
O=[N+]([O-])c1ccc(C2Nc3ccc(Br)cc3C(c3ccccc3)O2)cc1 (centres undefined)	MITF primary 57 | MITF inh conf inactive | AlphaScreen intf2 inactive

Screening results as filed in PubChem.
